Activity calls are given as the source filed them.
Key:
[1] = tested on: PRMT1 (protein arginine N-methyltransferase 1); assay: small molecules binding arginine methyltransferase PRMT1 – biochemical, small-molecule microarray, 635 nm fluorescence, primary screen (AID 1088); settings: higher = more signal;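 further: binding of Prmt1 protein to compounds spotted on small-molecule microarray slides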
[2] = growth effects on S. cerevisiae YJM789 – YJM789 clinical isolate, OD600, 24 h, basal, primary screen (AID 1089); settings: higher = more signal, called active from +8 up or from −8 down;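 further: growth of clinical yeast isolate S. cerevisiae YJM 789 seeded 1000 cells per well; test concentration not given here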
[3] = S. pombe growth modifiers, basal conditions – strain 972, OD600, 24 h, no modulator, primary screen (AID 1090);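 further: basal condition with compound alone and no growth modifier present; test concentration not given here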; settings: S. pombe 972 growth, higher = more signal, called active from +8 up or from −8 down
[4] = budding yeast growth modifiers under rapamycin – strain BY4716, OD600, 96 h, primary screen (AID 1091); further: test concentration not given here; settings: S. cerevisiae BY4716 + rapamycin, higher = more signal, called active from +8 up or from −8 down
[5] = target: Torsin-1A-interacting protein 2 (Homo sapiens) (UniProt Q8NFQ8); assay: small molecules binding lysate-expressed LULL1 – cell lysate, human LULL1 lysate, 635/667 nm fluorescence, primary screen (AID 1092); settings: small-molecule microarray, hLULL1 lysate binding, 635 nm fluorescence; higher = more signal;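 further: probe is lysate of COS7 cells overexpressing human LULL1; score merges per-feature 667 nm fluorescence with signal-to-noise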
[6] = optical density change of DRC41 E. coli – strain DRC41, OD650, 24 h, E. coli filamentation project, primary screen (AID 1093);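 further: MC1000 strain lacking acrAB efflux and sulA so SOS filamentation is blocked; test concentration not given here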; settings: E. coli DRC41 growth, higher = more signal, called active from +8 up or from −8 down
[7] = probe aLefty2 binding to arrayed compounds – biochemical, biotinylated probe, 635/667 nm fluorescence, primary screen (AID 1094); settings: small-molecule microarray, higher = more signal;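 further: score merges spot fluorescence near 667 nm with spot signal-to-noise ratio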
[8] = tested on: Noggin (protein binding on small-molecule microarray); assay: small molecules binding Noggin protein – biochemical, 635/667 nm fluorescence, primary screen (AID 1095); settings: 635 nm fluorescence, higher = more signal;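 further: score merges 667 nm feature fluorescence with signal to noise over triplicate slides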
[9] = target: Neurogenic locus notch homolog protein 3 (Homo sapiens) (UniProt Q9UM47); assay: small molecules binding NOTCH3 protein – biochemical, 635/667 nm fluorescence, primary screen (AID 1096); settings: small-molecule microarray, 635 nm fluorescence, higher = more signal
[10] = probe aEGFR binding to arrayed compounds – biochemical, biotinylated probe, 635/667 nm fluorescence, primary screen (AID 1097); settings: small-molecule microarray, higher = more signal;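 further: probe is a biotinylated anti-EGFR antibody binding compounds printed on slides; score combines fluorescence near 667 nm and signal to noise of each spot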
[11] = tested on: Plasmodium falciparum Sir2 (PF13_0152, Sir2A); assay: Plasmodium falciparum Sir2A binding compounds – biochemical, small-molecule microarray, 635 nm fluorescence, primary screen (AID 1098); settings: fluorescence 635 nm, higher = more signal;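 further: score merges spot fluorescence intensity with its signal-to-noise ratio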
[12] = probe aDKK1 binding to arrayed compounds – biochemical, biotinylated probe, 635/667 nm fluorescence, primary screen (AID 1099); settings: small-molecule microarray, higher = more signal;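 further: score merges 667nm spot fluorescence with signal to noise across triplicate slides; reference of the scale not given here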
[13] = probe aCHRDL2 binding to arrayed compounds – biochemical, biotinylated probe, 635/667 nm fluorescence, primary screen (AID 1100); settings: small-molecule microarray, higher = more signal
[14] = change in splice reporter luminescence, either direction, cell-based, HEK293, spliceosome inhibition project, primary screen (AID 1101); settings: HEK293 splicing luciferase reporter, 24 h, higher = more signal, called active from +8 up or from −8 down;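 further: HEK293 cells carrying a splicing-competent luciferase reporter gene; test concentration not given here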
[15] = target: Fibroblast growth factor 10 (Homo sapiens) (UniProt O15520); assay: compounds binding fibroblast growth factor 10 – biochemical, small-molecule microarray, 635 nm fluorescence, primary screen (AID 1102); settings: FGF10 binding, fluorescence 635 nm, higher = more signal
[16] = tested on: glycogen synthase kinase-3 (GSK3A per assay name; protocol says GSK3B); assay: compounds binding glycogen synthase kinase-3 – biochemical, small-molecule microarray, 635 nm fluorescence, GSK3A, primary screen (AID 1103); settings: fluorescence 635 nm, higher = more signal; further: the record names both GSK3A and GSK3B
[17] = target: Epidermal growth factor receptor (Homo sapiens) (UniProt P00533); assay: compounds binding epidermal growth factor receptor – biochemical, small-molecule microarray, 635 nm fluorescence, primary screen (AID 1104); settings: EGFR binding, higher = more signal;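 further: score merges 667 nm emission intensity with spot signal to noise over triplicate slides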
[18] = target: Follistatin-related protein 3 (Homo sapiens) (UniProt O95633); assay: compounds binding follistatin-related protein 3 – biochemical, small-molecule microarray, 635 nm fluorescence, primary screen (AID 1105); settings: FSTL3 binding, higher = more signal;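 further: score merges emission near 667 nm and signal to noise per printed spot across three slides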
[19] = target: Dickkopf-related protein 1 (Homo sapiens) (UniProt O94907); assay: small molecules binding DKK1 protein – biochemical, small-molecule microarray, 635 nm fluorescence scan, primary screen (AID 1106); settings: higher = more signal;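 further: score merges emission near 667 nm with signal to noise over three replicate slides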
[20] = tested on: Inhibin beta A chain (activin A); assay: small molecules binding activin A – biochemical, small-molecule microarray, 635 nm fluorescence scan, primary screen (AID 1107); settings: INHBA, higher = more signal;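 further: mouse activin A protein probed at 4.33 µg/mL on printed slides; score merges bound-protein fluorescence near 667 nm with spot signal-to-noise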

Sequence of Follistatin-related protein 3 (Homo sapiens) (O95633 whole entry, looked up): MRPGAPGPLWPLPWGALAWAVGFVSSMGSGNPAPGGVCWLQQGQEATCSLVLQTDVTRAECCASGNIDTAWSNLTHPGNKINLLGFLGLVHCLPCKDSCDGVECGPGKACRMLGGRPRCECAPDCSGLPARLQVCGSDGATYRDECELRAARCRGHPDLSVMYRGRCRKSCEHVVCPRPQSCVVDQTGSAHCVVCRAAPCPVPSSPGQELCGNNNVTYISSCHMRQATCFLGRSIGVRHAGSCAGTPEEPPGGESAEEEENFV
Sequence of Dickkopf-related protein 1 (Homo sapiens) (O94907 whole entry, looked up): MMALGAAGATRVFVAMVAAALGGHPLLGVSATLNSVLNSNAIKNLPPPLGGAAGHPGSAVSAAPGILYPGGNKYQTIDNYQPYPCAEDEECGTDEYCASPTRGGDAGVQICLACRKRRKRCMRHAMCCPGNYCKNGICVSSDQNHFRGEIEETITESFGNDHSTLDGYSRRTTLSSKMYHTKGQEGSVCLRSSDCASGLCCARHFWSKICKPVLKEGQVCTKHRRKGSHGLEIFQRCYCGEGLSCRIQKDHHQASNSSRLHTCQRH
Sequence of Neurogenic locus notch homolog protein 3 (Homo sapiens) (Q9UM47 whole entry, looked up): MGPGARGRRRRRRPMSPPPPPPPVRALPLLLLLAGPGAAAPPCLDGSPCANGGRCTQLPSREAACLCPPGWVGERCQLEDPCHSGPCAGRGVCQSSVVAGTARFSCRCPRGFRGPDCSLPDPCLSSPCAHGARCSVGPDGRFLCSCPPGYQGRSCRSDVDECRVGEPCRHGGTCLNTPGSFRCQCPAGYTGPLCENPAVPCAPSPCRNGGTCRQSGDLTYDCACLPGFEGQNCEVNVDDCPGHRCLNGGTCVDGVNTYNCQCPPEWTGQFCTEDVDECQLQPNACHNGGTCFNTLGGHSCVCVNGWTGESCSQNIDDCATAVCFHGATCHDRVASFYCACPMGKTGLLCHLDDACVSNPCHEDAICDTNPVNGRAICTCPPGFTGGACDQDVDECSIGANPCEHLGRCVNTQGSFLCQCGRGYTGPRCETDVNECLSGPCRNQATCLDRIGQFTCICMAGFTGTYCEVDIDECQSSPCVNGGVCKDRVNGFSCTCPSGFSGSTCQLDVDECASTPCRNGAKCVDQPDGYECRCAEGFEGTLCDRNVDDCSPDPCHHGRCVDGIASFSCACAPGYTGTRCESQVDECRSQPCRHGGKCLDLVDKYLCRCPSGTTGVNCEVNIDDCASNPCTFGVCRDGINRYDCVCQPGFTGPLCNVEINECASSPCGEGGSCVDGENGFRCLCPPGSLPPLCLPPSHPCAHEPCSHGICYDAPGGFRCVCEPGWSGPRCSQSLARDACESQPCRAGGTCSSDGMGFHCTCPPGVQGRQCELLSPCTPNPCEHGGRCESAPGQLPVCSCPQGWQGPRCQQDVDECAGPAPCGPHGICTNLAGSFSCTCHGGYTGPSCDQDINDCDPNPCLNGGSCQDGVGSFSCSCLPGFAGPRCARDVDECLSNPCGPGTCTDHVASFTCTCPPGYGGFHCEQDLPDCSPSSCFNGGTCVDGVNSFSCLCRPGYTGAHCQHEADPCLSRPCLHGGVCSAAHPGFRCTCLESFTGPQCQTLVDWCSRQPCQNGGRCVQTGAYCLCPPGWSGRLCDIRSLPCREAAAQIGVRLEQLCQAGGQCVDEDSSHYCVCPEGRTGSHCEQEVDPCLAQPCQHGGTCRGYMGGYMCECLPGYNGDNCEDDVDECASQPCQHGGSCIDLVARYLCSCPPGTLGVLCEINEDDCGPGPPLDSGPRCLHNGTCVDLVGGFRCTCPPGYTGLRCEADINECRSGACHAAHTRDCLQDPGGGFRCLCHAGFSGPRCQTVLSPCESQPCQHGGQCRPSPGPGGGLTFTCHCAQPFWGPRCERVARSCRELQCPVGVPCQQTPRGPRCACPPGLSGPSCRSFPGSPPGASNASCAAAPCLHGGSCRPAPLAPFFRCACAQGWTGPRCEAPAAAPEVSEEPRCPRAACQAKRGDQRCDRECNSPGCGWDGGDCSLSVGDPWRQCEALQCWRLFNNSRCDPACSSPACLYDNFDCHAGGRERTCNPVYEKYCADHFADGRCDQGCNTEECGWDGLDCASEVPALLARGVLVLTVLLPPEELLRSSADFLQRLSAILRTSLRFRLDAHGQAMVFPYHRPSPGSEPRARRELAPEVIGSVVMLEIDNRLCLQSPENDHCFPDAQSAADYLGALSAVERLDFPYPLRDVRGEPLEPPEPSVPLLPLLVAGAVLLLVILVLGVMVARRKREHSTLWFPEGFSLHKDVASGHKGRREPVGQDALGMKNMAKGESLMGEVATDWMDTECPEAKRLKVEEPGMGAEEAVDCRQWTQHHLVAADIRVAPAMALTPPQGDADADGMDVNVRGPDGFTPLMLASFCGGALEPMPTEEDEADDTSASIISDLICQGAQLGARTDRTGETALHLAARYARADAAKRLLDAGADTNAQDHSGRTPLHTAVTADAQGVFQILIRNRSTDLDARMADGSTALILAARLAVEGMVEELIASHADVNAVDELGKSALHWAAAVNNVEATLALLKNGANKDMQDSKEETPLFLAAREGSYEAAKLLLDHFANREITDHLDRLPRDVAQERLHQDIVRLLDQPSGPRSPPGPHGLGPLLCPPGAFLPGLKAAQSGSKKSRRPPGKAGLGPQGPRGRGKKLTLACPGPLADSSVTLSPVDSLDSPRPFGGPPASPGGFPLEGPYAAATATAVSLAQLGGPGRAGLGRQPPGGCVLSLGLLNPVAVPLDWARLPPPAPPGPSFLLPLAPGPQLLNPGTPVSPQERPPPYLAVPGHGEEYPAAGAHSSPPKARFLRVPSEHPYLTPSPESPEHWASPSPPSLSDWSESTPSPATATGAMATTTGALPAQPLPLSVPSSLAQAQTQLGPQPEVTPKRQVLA
Sequence of Torsin-1A-interacting protein 2 (Homo sapiens) (Q8NFQ8 whole entry, looked up): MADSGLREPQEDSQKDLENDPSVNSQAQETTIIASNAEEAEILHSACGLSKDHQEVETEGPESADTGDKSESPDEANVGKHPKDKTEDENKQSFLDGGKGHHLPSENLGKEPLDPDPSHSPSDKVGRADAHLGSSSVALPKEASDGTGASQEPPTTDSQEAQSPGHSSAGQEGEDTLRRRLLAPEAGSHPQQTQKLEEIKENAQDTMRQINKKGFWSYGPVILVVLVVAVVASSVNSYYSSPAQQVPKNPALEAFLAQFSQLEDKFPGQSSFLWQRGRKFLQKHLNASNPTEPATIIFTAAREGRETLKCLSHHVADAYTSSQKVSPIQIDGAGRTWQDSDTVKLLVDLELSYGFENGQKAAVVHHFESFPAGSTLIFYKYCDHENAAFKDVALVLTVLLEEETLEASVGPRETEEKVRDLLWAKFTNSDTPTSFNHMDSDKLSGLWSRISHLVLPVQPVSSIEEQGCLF
Sequence of Epidermal growth factor receptor (Homo sapiens) (P00533 whole entry, looked up): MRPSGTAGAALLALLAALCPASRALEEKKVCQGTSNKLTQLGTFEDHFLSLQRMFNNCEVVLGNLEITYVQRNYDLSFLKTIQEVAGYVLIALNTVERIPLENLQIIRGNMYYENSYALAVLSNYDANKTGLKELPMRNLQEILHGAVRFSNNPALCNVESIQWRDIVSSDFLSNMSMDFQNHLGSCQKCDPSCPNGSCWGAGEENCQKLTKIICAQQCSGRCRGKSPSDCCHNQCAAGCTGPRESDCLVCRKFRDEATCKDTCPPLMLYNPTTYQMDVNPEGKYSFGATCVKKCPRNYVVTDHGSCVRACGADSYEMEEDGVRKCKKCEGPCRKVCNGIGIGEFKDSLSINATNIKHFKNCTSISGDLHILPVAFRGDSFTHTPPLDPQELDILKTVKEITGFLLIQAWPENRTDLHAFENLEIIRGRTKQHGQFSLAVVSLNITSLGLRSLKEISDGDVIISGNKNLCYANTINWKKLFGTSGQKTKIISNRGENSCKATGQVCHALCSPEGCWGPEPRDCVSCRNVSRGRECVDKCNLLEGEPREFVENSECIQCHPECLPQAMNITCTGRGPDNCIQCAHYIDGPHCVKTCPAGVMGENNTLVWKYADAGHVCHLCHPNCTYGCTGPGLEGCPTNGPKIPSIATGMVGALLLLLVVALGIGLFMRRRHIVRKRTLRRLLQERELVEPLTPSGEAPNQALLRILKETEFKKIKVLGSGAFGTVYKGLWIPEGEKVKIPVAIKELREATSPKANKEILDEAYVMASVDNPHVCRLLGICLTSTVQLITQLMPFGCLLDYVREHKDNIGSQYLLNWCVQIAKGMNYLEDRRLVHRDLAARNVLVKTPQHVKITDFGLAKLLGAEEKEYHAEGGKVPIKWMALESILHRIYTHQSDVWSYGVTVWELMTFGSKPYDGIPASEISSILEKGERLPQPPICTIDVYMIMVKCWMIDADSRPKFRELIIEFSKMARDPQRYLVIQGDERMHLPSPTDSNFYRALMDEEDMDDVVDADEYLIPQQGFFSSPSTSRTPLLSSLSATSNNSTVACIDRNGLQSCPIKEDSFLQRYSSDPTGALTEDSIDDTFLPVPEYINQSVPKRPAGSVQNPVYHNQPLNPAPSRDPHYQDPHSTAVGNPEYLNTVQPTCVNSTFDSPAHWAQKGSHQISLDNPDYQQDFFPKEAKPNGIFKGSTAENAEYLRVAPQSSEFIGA
Sequence of Fibroblast growth factor 10 (Homo sapiens) (O15520 whole entry, looked up): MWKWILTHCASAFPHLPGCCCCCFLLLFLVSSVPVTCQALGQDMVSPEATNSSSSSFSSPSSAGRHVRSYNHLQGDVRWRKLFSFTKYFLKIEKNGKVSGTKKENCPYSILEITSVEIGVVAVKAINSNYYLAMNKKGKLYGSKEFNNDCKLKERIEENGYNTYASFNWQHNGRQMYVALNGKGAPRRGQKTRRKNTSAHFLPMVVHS

| Compound | composite z-score [1] | z-score [2] | z-score [3] | z-score [4] | composite z-score [5] | z-score [6] | composite z-score [7] | composite z-score [8] | composite z-score [9] | composite z-score [10] | composite z-score [11] | composite z-score [12] | composite z-score [13] | z-score [14] | composite z-score [15] | composite z-score [16] | composite z-score [17] | composite z-score [18] | composite z-score [19] | composite z-score [20] |
| --- | --- | --- | --- | --- | --- | --- | --- | --- | --- | --- | --- | --- | --- | --- | --- | --- | --- | --- | --- | --- |
| COC(=O)[C@H](C)NC(=O)CCC1CC(OC(=O)NCCc2ccc(F)cc2)CC2(CCCC(COC(=O)NCCc3ccccc3OC)O2)O1 (stereo not given in full) | 1.11 | 0.522 (inactive) | 0.89 (inactive) | 0.896 (inactive) | 1.16 | -0.0328 (inactive) | -0.0916 | 0.452 | 1.09 | 0.104 | 0.557 | -0.0554 | -0.494 | -0.221 (inactive) | 1.11 | 1.05 | 0.484 | 1.16 | 1.26 | 0.176 |
| C#CCCCON=C1C[C@@H](O)[C@@H](O)[C@@H]2[C@@H]3C(=O)N(C[C@@H]4CCCO4)C(=O)[C@@H]3CC[C@H]12 | 0.81 | 0.426 (inactive) | 0.775 (inactive) | 0.749 (inactive) | 1.22 | 0.397 (inactive) | -0.134 | 0.463 | 0.607 | -0.0828 | 0.407 | -0.201 | -0.346 | 0.44 (inactive) | 0.331 | 0.444 | 0.451 | 0.457 | 0.481 | -0.0374 |
| CC(=O)OC[C@H]1O[C@H](CC=NOC(C)CN2CCCCc3nc(C)c(C)cc32)C=C[C@@H]1OC(C)=O (stereo not given in full) | 1.54 | -0.814 (inactive) | -0.0245 (inactive) | -0.151 (inactive) | 1.51 | 0.522 (inactive) | 0.176 | 1.13 | 1.01 | 0.43 | 1.14 | -0.0799 | -0.199 | 0.375 (inactive) | 0.83 | 1.31 | 1.59 | 1.31 | 1.68 | 1.13 |
| COCCNC(=O)OCC1CCCC2(CC(OC(=O)NCc3cccc4ccccc34)CC(CCC(=O)N[C@@H](C)C(=O)OC)O2)O1 (stereo not given in full) | 1.55 | 1.48 (inactive) | 1.4 (inactive) | 2.67 (inactive) | 1.29 | 0.22 (inactive) | -0.145 | 1.18 | 1.05 | -0.0978 | 0.798 | -0.252 | -0.589 | -0.674 (inactive) | 1.06 | 1.22 | 0.709 | 0.781 | 0.735 | -0.0341 |
| O=C1[C@H]2[C@H]3[C@H](O)[C@H](O)CC(=NOC[C@@H](O)COCc4ccco4)[C@@H]3CC[C@H]2C(=O)N1C1CCCCC1 | 1.39 | 1.61 (inactive) | -0.0798 (inactive) | -0.133 (inactive) | 1.25 | 0.61 (inactive) | -0.061 | 1.75 | 0.437 | 0.0583 | 0.225 | -0.401 | -1.26 | 0.76 (inactive) | -0.102 | 1.04 | 0.783 | 1.36 | 1.46 | 1.23 |

From PubChem BioAssay
